# Measured values: PubChem BioAssay (Tox21)
# “And” between values parts separate entries of the source, which are not always exact repeats. Identical values can stand only once. Results filed as inconclusive are left out. A call without a number means that no potency is given here. A structure can be active in one record and inactive in another. The source made the active and inactive calls. Unless noted, calls follow the shape of the dose curve; as a rule, active = well fitted curve in the direction sought with a large enough effect in the repeat runs; inconclusive = weak or mixed curves; inactive = no such curve, though single readings can be large; an effect the other way counts as inactive or inconclusive.
# Legend:
# [1] = A CellTox Green Cytotoxicity Assay to monitor cytotoxicity in HEK293 cells - 32 hour (AID 1224881); also: nearly all actives have a fitted effect of over 40% in size; also: potency is read from the fitted curve at half-maximal effect
# How it was run: (§1)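 Fluorescence intensity, read at 0, 8, 16, 24, 32 and 40 h of compound treatment, reflected dye binding to DNA of dead HEK293 cells; compounds (23 nL, DMSO) were added 5 h after plating cells with reagent.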
# [2] = A CellTox Green Cytotoxicity Assay to monitor cytotoxicity in HepG2 cells - 0 hour (AID 1224882); also: nearly all actives have a fitted effect of over 35% in size
# How it was run: (§2)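 Using 1536-well format, dye-containing HepG2 suspension was seeded, allowed 5 h at 37 C/5% CO2, dosed by pintool with compounds, positive and negative controls, and imaged for fluorescence across 40 h.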
# [3] = A CellTox Green Cytotoxicity Assay to monitor cytotoxicity in HepG2 cells - 32 hour (AID 1224883); also: nearly all actives have a fitted effect of over 50% in size; also: potency is read from the fitted curve at half-maximal effect
# How it was run: as §2
# [4] = A CellTox Green Cytotoxicity Assay to monitor cytotoxicity in HEK293 cells - 8 hour (AID 1224884); also: nearly all actives have a fitted effect of over 35% in size; also: potency is read from the fitted curve at half-maximal effect
# How it was run: as §1
# [5] = qHTS RealTime-Glo MT Cell Viability Assay in HepG2 cells - 16 hour (AID 1224885); also: nearly all actives have a fitted effect of over 50% in size
# How it was run: (§3)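 Cells + NanoLuc/prosubstrate dispensed (600 cells/well) → 5 h at 37 C/5% CO2 → compounds in DMSO transferred → 40 h incubation at 37 C, luminescence read at 0, 8, 16, 24, 32, 40 h.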
# [6] = qHTS RealTime-Glo MT Cell Viability Assay in HEK293 cells - 24 hour (AID 1224886); also: nearly all actives have a fitted effect of over 50% in size; also: potency is read from the fitted curve at half-maximal effect
# How it was run: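 Tox21 10K qHTS, HEK293, 600 cells/well, RealTime-Glo reagent co-dispensed with cells; 5 h preincubation, compound by pintool, 37 C, luminescence at 0–40 h.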
# [7] = qHTS RealTime-Glo MT Cell Viability Assay in HEK293 cells - 8 hour (AID 1224887); also: nearly all actives have a fitted effect of over 50% in size; also: potency is read from the fitted curve at half-maximal effect
# How it was run: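 Viable HEK293 cells reduce a cell-permeant prosubstrate; the product diffuses out and is consumed by NanoLuc in the medium to give light. Compounds went in after a 5 h incubation and plates were read over the treatment course.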
# [8] = A CellTox Green Cytotoxicity Assay to monitor cytotoxicity in HEK293 cells - 16 hour (AID 1224888); also: nearly all actives have a fitted effect of over 35% in size
# How it was run: as §1
# [9] = qHTS RealTime-Glo MT Cell Viability Assay in HepG2 cells - 0 hour (AID 1224889); also: nearly all actives have a fitted effect of over 50% in size
# How it was run: as §3
# [10] = A CellTox Green Cytotoxicity Assay to monitor cytotoxicity in HepG2 cells - 8 hour (AID 1224890); also: nearly all actives have a fitted effect of over 45% in size; also: potency is read from the fitted curve at half-maximal effect
# How it was run: as §2
# [11] = qHTS assay to identify small molecule antagonists of the androgen receptor (AR) signaling pathway using the MDA cell line in the presence of 0.5 nM R1881 - cell viability counter screen (AID 1259242); also: nearly all actives have a fitted effect of over 45% in size
# How it was run: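 Viability of MDA-kb2 cells was multiplexed with the luciferase AR readout; after 16 hr with compounds and R1881 at 0.5 nM final, CellTiter-Fluor fluorescence was recorded.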
# [12] = target: Estrogen receptor (Homo sapiens) (UniProt P03372); test: qHTS assay to identify small molecule antagonists of the estrogen receptor alpha (ER-alpha) signaling pathway using the BG1 cell line in the presence of 0.1 nM 17-beta-estradiol (AID 1259244); also: nearly all actives have a fitted effect of over 50% in size; also: potency is read from the fitted curve at half-maximal effect
# Chain of Estrogen receptor (Homo sapiens) (P03372 whole entry, looked up): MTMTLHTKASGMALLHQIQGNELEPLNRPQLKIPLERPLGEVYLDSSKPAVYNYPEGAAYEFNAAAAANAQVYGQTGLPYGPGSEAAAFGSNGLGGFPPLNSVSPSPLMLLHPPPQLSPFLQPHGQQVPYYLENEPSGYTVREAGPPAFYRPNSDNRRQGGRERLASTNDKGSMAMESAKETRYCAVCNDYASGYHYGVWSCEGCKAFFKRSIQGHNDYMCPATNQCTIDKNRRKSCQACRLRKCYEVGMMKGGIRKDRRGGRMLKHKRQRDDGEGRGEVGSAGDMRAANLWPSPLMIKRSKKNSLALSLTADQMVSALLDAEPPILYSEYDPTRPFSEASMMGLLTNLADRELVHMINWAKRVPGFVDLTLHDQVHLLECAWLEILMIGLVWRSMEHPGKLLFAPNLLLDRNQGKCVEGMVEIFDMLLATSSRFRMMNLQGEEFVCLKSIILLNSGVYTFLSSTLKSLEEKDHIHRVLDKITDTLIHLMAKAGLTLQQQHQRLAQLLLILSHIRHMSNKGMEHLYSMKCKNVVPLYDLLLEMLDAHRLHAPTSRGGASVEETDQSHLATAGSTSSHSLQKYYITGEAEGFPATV
# How it was run: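 Estradiol at 0.1 nM (final) stimulates the endogenous ER-alpha of VM7Luc4E2 cells carrying an ERE-driven luciferase; compounds are co-incubated 22 h at 37C and luciferase output quantified by luminescence.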
# [13] = qHTS assay to identify small molecule phospholipidosis (PLD) inducers (AID 1259344; active = well fitted curve in the direction sought with a large enough effect; an effect the other way counts as inactive or inconclusive)
# How it was run: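 Phospholipidosis is scored by imaging LipidTOX-stained pits in HepG2 cells exposed to compound for 24 h at 37 C; pit counts and integrated intensities per well and per cell serve as outputs.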
# [14] = qHTS assay to identify small molecule HDAC inhibitors (AID 1259364); also: potency is read from the fitted curve at half-maximal effect;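 also: wild-type HCT-116 cells with endogenous class I/II HDAC activity; nearly all actives have a fitted effect of over 45% in size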
# How it was run: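 Read-out: luminescence of HDAC-Glo I/II reagent, 30 min RT, reflecting class I/II deacetylase activity in whole HCT-116 cells pre-exposed 2 h to DMSO-dissolved compounds.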
# [15] = qHTS assay to identify small molecule HDAC inhibitors - cell viability counter screen (AID 1259365)
# How it was run: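 HCT-116 wild-type, overnight attachment; 2hr drug exposure, 37C; CellTiter-Glo luminescent ATP readout after 30min RT.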
# [16] = qHTS assay to identify small molecule agonists of the sonic hedgehog signaling (Shh) pathway - cell viability counter screen (AID 1259366); also: nearly all actives have a fitted effect of over 50% in size; also: potency is read from the fitted curve at half-maximal effect
# How it was run: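 Compounds in DMSO were pin-transferred onto 3T3 Gli1-Luc cells that had settled 4hr; plates then stood 24hr at 37C and 5% CO2. One hour before the end, CellTiter-Fluor was added and fluorescence recorded.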
# [17] = qHTS assay to identify small molecule antagonists of the sonic hedgehog signaling (Shh) pathway - cell viability counter screen (AID 1259367); also: nearly all actives have a fitted effect of over 55% in size; also: potency is read from the fitted curve at half-maximal effect
# How it was run: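 Cells: 3T3 Gli1-Luc, 2,000/well, 4 hr pre-incubation. Compounds in DMSO, then conditioned medium. Incubation 24 hr, 37C, 5% CO2. CellTiter-Fluor at 23 hr, 1 hr, fluorescence.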
# [18] = qHTS assay to identify small molecule agonists of the sonic hedgehog signaling (Shh) pathway (AID 1259368; calls by dose curve;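 also: NIH/3T3-derived 3T3Gli1-Luc cells carrying a stable Gli1-driven firefly luciferase reporter; series mostly up to about 92 µM; nearly all actives have a fitted effect of over 15% in size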)
# How it was run: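 A Gli1 transcriptional response element controlled firefly luciferase in 3T3Gli1-Luc cells. Compounds and a positive control were added 4 hr after plating, and cells were incubated a further 24 hr at 37 C before luminescence detection.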
# [19] = qHTS assay to identify small molecule antagonists of the estrogen receptor alpha (ER-alpha) signaling pathway using the BG1 cell line in the presence of 0.1 nM 17-beta-estradiol - cell viability counter screen (AID 1259241); also: nearly all actives have a fitted effect of over 40% in size
# How it was run: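 Following 5 days in phenol red-free medium with charcoal-stripped serum, VM7Luc4E2 cells received test compounds alongside 0.1 nM 17beta-estradiol (final) at 37C for 22 hr. Live cells were then quantified via protease-substrate fluorescence.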
# [20] = target: Androgen receptor (Homo sapiens) (UniProt P10275); test: qHTS assay to identify small molecule antagonists of the androgen receptor (AR) signaling pathway using the MDA cell line in the presence of 0.5 nM R1881 (AID 1259243); also: nearly all actives have a fitted effect of over 50% in size; also: potency is read from the fitted curve at half-maximal effect
# Chain of Androgen receptor (Homo sapiens) (P10275 whole entry, looked up): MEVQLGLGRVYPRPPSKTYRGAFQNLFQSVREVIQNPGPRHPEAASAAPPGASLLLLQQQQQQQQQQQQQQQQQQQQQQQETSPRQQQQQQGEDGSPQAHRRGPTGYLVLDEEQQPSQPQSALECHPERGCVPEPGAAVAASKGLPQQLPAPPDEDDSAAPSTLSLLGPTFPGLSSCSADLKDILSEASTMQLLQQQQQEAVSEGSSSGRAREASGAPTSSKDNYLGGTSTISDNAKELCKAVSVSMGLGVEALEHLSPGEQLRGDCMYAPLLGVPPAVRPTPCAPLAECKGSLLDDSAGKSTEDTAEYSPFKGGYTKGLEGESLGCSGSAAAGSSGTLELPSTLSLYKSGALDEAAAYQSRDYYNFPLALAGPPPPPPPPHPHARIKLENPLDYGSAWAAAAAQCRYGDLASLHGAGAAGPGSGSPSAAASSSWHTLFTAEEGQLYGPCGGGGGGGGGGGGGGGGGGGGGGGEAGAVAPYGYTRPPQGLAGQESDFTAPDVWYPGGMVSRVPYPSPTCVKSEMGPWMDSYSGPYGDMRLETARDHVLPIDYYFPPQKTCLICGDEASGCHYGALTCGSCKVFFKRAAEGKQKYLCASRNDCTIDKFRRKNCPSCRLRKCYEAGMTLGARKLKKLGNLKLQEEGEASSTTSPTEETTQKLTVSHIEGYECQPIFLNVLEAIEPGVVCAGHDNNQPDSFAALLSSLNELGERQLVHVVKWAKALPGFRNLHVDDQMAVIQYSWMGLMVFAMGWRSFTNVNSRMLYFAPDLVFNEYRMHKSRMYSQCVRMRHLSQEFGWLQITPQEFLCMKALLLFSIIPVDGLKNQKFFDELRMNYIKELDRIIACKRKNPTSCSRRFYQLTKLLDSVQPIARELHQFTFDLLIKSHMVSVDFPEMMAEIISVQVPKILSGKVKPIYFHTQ
# How it was run: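 Reporter cells cultured without CO2 receive test chemicals, then 0.5 nM R1881 final; after 16 hr at 37C, ONE-Glo is added and light output recorded.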
Compound,Potency [1],Potency [2],Potency [3],Potency [4],Potency [5],Potency [6],Potency [7],Potency [8],Potency [9],Potency [10],Potency [11],Potency [12],Potency [13],Potency [14],outcome [15],Potency [16],Potency [17],outcome [18],Potency [19],Potency [20]
CC(=O)OC/C=C(C)/C=C/C=C(C)/C=C/C1=C(C)CCCC1(C)C,inactive,inactive,inactive,inactive,inactive,inactive,inactive,inactive,inactive,inactive,inactive,inactive,inactive,inactive,inactive,inactive,inactive,inactive,,
N[C@@H](Cc1c[nH]c2ccc(O)cc12)C(=O)O,inactive,,inactive,inactive,,inactive,inactive,,inactive,inactive,inactive,inactive,inactive,inactive,inactive,inactive,inactive,inactive,inactive,
OCCCc1ccccc1,,inactive,inactive,inactive,inactive,inactive,inactive,,inactive,inactive,inactive,inactive,inactive,inactive,inactive,inactive,inactive,inactive,,
C=C(C)C(N)=O,inactive,,inactive,inactive,,inactive,inactive,inactive,inactive,inactive,inactive,inactive,,inactive,inactive,inactive,inactive,inactive,inactive,
CN/C(=C\[N+](=O)[O-])NCCSCc1ccc(CN(C)C)o1,,inactive,inactive,inactive,inactive,inactive,inactive,,inactive,inactive,inactive,inactive,inactive,inactive,inactive,inactive,inactive,inactive,inactive,
NC(=O)N/N=C/c1ccc([N+](=O)[O-])o1,inactive,,inactive,inactive,inactive,inactive,inactive,inactive,inactive,inactive,inactive,inactive and 64.8 µM (active),inactive,inactive,inactive,inactive and 54.5 µM (active),inactive and 30.6 µM (active),inactive,,
CC(=O)/C=C/C1=C(C)CCCC1(C)C,inactive,,inactive,inactive,inactive,inactive,inactive,,inactive,inactive,inactive,inactive,,inactive,inactive,inactive,inactive,inactive,inactive,
N[C@@H](Cc1c[nH]c2ccccc12)C(=O)O,inactive,,inactive,inactive,inactive,inactive,inactive,,inactive,inactive,inactive,,,inactive,inactive,inactive,inactive,inactive,,
CC1=C(/C=C/C(C)=C/C=C/C(C)=C/C(=O)O)C(C)(C)CCC1,inactive,,inactive,inactive,inactive,inactive,inactive,inactive,inactive,inactive,inactive,,inactive,inactive,inactive,inactive,inactive,,inactive,
O=c1c(-c2ccc(O)cc2)coc2cc(O)cc(O)c12,inactive,,inactive,inactive,inactive,24.5 µM (active),,inactive,inactive,inactive,inactive,,inactive,8.49 µM (active) and 6.86 µM (active) and 9.44 µM (active),inactive,inactive,inactive,inactive,inactive,inactive
COc1ccccc1NC(=O)CC(C)=O,inactive,,inactive,inactive,inactive,inactive,inactive,inactive,inactive,inactive,inactive,inactive,,inactive,inactive,inactive,inactive,inactive,inactive,
NC(=O)OCC(COC(N)=O)c1ccccc1,,inactive,inactive,inactive,inactive,inactive,inactive,inactive,inactive,inactive,inactive,inactive,inactive,inactive,inactive,inactive,inactive,inactive,inactive,inactive
Cc1ccc(O)c(-n2nc3ccccc3n2)c1,inactive,,inactive,inactive,,inactive,inactive,inactive,inactive,inactive,inactive,inactive,inactive,1.08 µM (active) and 2.17 µM (active) and 1.5 µM (active),inactive,60.6 µM (active) and inactive,inactive,inactive,,
Cc1c(N(C)C)c(=O)n(-c2ccccc2)n1C,inactive,,inactive,inactive,inactive,inactive,inactive,inactive,inactive,inactive,inactive,inactive,inactive,inactive,inactive,inactive,inactive,inactive,inactive,
Cc1c(N(C)CS(=O)(=O)O)c(=O)n(-c2ccccc2)n1C,inactive,,inactive,inactive,,inactive,inactive,,inactive,inactive,inactive,,inactive,inactive,inactive,inactive,inactive,inactive,,
CCn1cc(C(=O)O)c(=O)c2ccc(C)nc21,,inactive,inactive,inactive,inactive,inactive,inactive,inactive,inactive,inactive,inactive,inactive,inactive,inactive,inactive,inactive,inactive,inactive,,

Compound,Potency [1],Potency [2],Potency [3],Potency [4],Potency [5],Potency [6],Potency [7],Potency [8],Potency [9],Potency [10],Potency [11],Potency [12],Potency [13],Potency [14],outcome [15],Potency [16],Potency [17],outcome [18],Potency [19],Potency [20]
C=CC(=O)NC(C)(C)CS(=O)(=O)O,inactive and 43.6 µM (active),,inactive and 24.5 µM (active),inactive and 43.6 µM (active),inactive,inactive,inactive,,inactive,inactive and 38.9 µM (active),inactive,inactive,,inactive,inactive,inactive,inactive,inactive,inactive,
OC[C@@H](O)[C@@H](O)[C@H](O)[C@H](O)CO,,inactive,inactive,inactive,inactive,inactive,inactive,,inactive,inactive,inactive,inactive,inactive,inactive,inactive,inactive,inactive,inactive,inactive,
CC(=O)c1ccc(S(=O)(=O)NC(=O)NC2CCCCC2)cc1,inactive,,inactive,inactive,,inactive,inactive,,inactive,inactive,inactive,inactive,inactive,inactive,inactive,inactive,inactive,inactive,inactive,inactive
CCc1cc(C(N)=S)ccn1,,inactive,inactive,inactive,inactive,inactive,inactive,inactive,inactive,inactive,inactive,,inactive,inactive,inactive,inactive,inactive,inactive,,
CCCCCCCCCCCCCC(=O)OC(C)C,,inactive,inactive,inactive,inactive,inactive and 3.47 µM (active),inactive and 9.77 µM (active),inactive,inactive,inactive,inactive,inactive,inactive,inactive,inactive,inactive,inactive,inactive,,inactive
CCCCCCCCCCCCCCCCCC(=O)OCC(O)CO (stereo not given),inactive,,inactive,inactive,inactive,inactive,inactive,inactive,inactive,inactive,inactive,inactive,inactive,inactive,inactive,inactive,inactive,inactive,,
C#C[C@]1(O)CC[C@H]2[C@@H]3CCC4=CC(=O)CC[C@@H]4[C@H]3CC[C@@]21CC,49.1 µM (active) and inactive,,inactive and 43.6 µM (active),inactive,inactive,43.6 µM (active) and inactive,inactive,inactive,inactive,inactive,inactive,inactive,inactive,inactive,inactive,inactive,inactive,inactive,inactive,
CCCCOCCOCCSC#N,,inactive,inactive,inactive,inactive,inactive,inactive,inactive,inactive,inactive,inactive,,,inactive,inactive,inactive,inactive,inactive,inactive,
O=C(O)Cc1cccc2ccccc12,,inactive,inactive,inactive,inactive,inactive,inactive,inactive,inactive,inactive,inactive,,inactive,inactive,inactive,inactive,inactive,inactive,inactive,
O=c1cc[nH]c(=O)[nH]1,inactive,,inactive,inactive,,inactive,inactive,,inactive,inactive,inactive,,inactive,inactive,inactive,inactive,inactive,inactive,inactive,
Cc1cnc(NC(=O)C2=C(O)c3ccccc3S(=O)(=O)N2C)s1,,inactive,inactive,inactive,inactive,inactive,inactive,,inactive,inactive,inactive,inactive,inactive,inactive,inactive,inactive,inactive,inactive,,
CCOCCO,inactive,,inactive,inactive,inactive,inactive,inactive,inactive,inactive,inactive,inactive,,,inactive,inactive,inactive,inactive,inactive,inactive,
CC(C)=CCC/C(C)=C/CO,inactive,,inactive,inactive,inactive,inactive,inactive,inactive,inactive,inactive,inactive,,inactive,inactive,inactive,inactive,inactive,inactive,inactive,
C[C@]12CC[C@@H]3c4ccc(O)cc4C[C@@H](CCCCCCCCCS(=O)CCCC(F)(F)C(F)(F)F)[C@H]3[C@@H]1CC[C@@H]2O (stereo not given in full),inactive,,inactive,inactive,inactive,43.6 µM (active),43.6 µM (active),,inactive,inactive,inactive,,,inactive,inactive,inactive,inactive,inactive,,8.41 µM (active)
CC(=O)CCC(C)C,inactive and 34.7 µM (active),,inactive and 38.9 µM (active),inactive and 38.9 µM (active),,inactive,inactive,,inactive,inactive and 43.6 µM (active),inactive,inactive,,inactive,inactive,inactive,inactive,inactive,inactive,
